From paper PMC5913336, “True equilibrium measurement of transcription factor-DNA binding affinities using automated polarization microscopy”

target: Ttk-PF (Drosophila melanogaster, UniProt P17789 499-564); test: FP; 33 mM phosphate pH 7.0, 90 mM NaCl, 0.01% Tween 20, 0.1 mM DTT, 0.5% agarose; room temperature; conditions: dsDNA, one strand shown

Compared with TCGCCAGGATCAC, TCGCCAGAATAAC is higher in binding signal: 7.79 Kd / Kd of best base at the position for the first, > 208 Kd / Kd of best base at the position for the second.

First: TCGCAAGGATAAC
Second: TCGCCAGGCTAAC
The binding signal of the first is higher: > 208 Kd / Kd of best base at the position for the first, 5.16 Kd / Kd of best base at the position for the second.

First: TCGTCAGGATAAC
Second: TCGCCAGGATAAA
The binding signal of the first is higher: > 208 Kd / Kd of best base at the position for the first, 1.28 Kd / Kd of best base at the position for the second.

TCGCCGGGATAAC and TCGCCTGGATAAC cannot be ordered by binding signal: > 208 Kd / Kd of best base at the position for the first, > 208 Kd / Kd of best base at the position for the second.

First: TCGCCAGGATAAT
Second: TCGCTAGGATAAC
The binding signal of the first is lower: 1.84 Kd / Kd of best base at the position for the first, > 208 Kd / Kd of best base at the position for the second.

Going from TCGCCAGGATAGC to TGGCCAGGATAAC, the binding signal rises from 1 Kd / Kd of best base at the position to 2.43 Kd / Kd of best base at the position.

Going from TCACCAGGATAAC to TCGCCAGGAGAAC, the binding signal rises from 5.13 Kd / Kd of best base at the position to 8.25 Kd / Kd of best base at the position.

First: TCGCCAGGATAAG
Second: TCGCCAAGATAAC
The binding signal of the first is lower: 1.76 Kd / Kd of best base at the position for the first, 124 Kd / Kd of best base at the position for the second.

Going from TTGCCAGGATAAC to TCGCCAGTATAAC, the binding signal rises from 1.71 Kd / Kd of best base at the position to > 208 Kd / Kd of best base at the position.

Compared with TCCCCAGGATAAC, TCTCCAGGATAAC is higher in binding signal: 2.9 Kd / Kd of best base at the position for the first, 3.54 Kd / Kd of best base at the position for the second.

First: TCGCGAGGATAAC
Second: TCGCCAGCATAAC
The binding signal of the first is higher: 67.2 Kd / Kd of best base at the position for the first, 5.81 Kd / Kd of best base at the position for the second.

Compared with TAGCCAGGATAAC, TCGGCAGGATAAC is lower in binding signal: 1.69 Kd / Kd of best base at the position for the first, 1.42 Kd / Kd of best base at the position for the second.

Going from TCGCCAGGATACC to TCGACAGGATAAC, the binding signal rises from 3.82 Kd / Kd of best base at the position to 26.7 Kd / Kd of best base at the position.

First: TCGCCACGATAAC
Second: TCGCCAGGGTAAC
The binding signal of the first is higher: > 208 Kd / Kd of best base at the position for the first, 8.56 Kd / Kd of best base at the position for the second.

Going from TCGCCAGGTTAAC to TCGCCAGGATTAC, the binding signal falls from 12.8 Kd / Kd of best base at the position to 1.69 Kd / Kd of best base at the position.

First: TCGCCATGATAAC
Second: TCGCCAGGATGAC
The binding signal of the first is higher: > 208 Kd / Kd of best base at the position for the first, 3.28 Kd / Kd of best base at the position for the second.

First: TCGCCAGGATATC
Second: TCGCCAGGAAAAC
The binding signal of the first is lower: 1.65 Kd / Kd of best base at the position for the first, 13.5 Kd / Kd of best base at the position for the second.

Compared with GCGCCAGGATAAC, CCGCCAGGATAAC is higher in binding signal: 2.76 Kd / Kd of best base at the position for the first, 3.01 Kd / Kd of best base at the position for the second.

Compared with TCGCCAGGACAAC, TCGCCCGGATAAC is higher in binding signal: 12.9 Kd / Kd of best base at the position for the first, > 208 Kd / Kd of best base at the position for the second.

Work on TCGCCAGGATAAC yielded a Kd of roughly 48 nM.
